The source of these data is PubChem BioAssay (NCATS).

The structures appear in SMILES notation. For part of these data: Potency and affinity values are given separately. The source made the active and inactive calls.

For assay [1] the following is noted: Ebola virus entry assay, ratio channel.
The conditions of assay [2]: Ebola virus entry assay, green channel fluorescence.
For assay [3] the following is noted: Ebola virus entry assay, reporter ratio channel; AC50: Channel type: primary unless noted; outcome: Channel type: primary unless noted.
For assay [4] the following is noted: Ebola virus entry assay, blue channel (ratio component).
For assay [5] the following is noted: Ebola virus entry cell assay, ratio channel.
Assay [6] is described as follows: High-throughput drug toxicity screening in the BPDCN cell line Gen2.2 (AID 1224824).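 Note: cells exposed to compounds for 48 h before reading.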 Conditions: Gen2.2 BPDCN cells; at 45.8 µM (top of the series) unless noted. In a few lines:
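Gen2.2 cells (500/well) in phenol red-free RPMI with 10% FBS were exposed to compounds for 48 h at 37 °C, 5% CO2. Viability was read by CellTiter-Glo luminescence and normalized to DMSO (100%) and 9.2 uM bortezomib (0%).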

As to `O=C(c1ccccc1)C(O)c1ccccc1` (stereo not drawn), the result in assay [1], in assay [2], in assay [3] and in assay [4] was inactive.

In the case of `Cc1cnc(NC(=O)C2=C(O)c3ccccc3S(=O)(=O)N2C)s1`, the result in assay [1], in assay [2], in assay [3] and in assay [4] was inactive.

Turning to `Cc1ccccc1C(=O)Nc1ccc(C(=O)N2CCCC(N(C)C)c3ccccc32)cc1` (stereo not drawn), the result in assay [1], in assay [2], in assay [3] and in assay [4] was inactive.

On to `COc1cc(C(=O)OC(COCCC(C)C)CN2CCOCC2)cc(OC)c1OC` (stereo not drawn), for which the outcome in assay [1], in assay [2], in assay [3] and in assay [4] was inactive.

As to `CC1(C)O[C@@H]2C[C@H]3[C@@H]4CCC5=CC(=O)C=C[C@]5(C)[C@@H]4[C@@H](O)C[C@]3(C)[C@]2(C(=O)CO)O1`, the outcome in assay [1], in assay [2], in assay [3] and in assay [4] was inactive.

For `CCOc1ccc(NS(=O)(=O)c2ccc(N)cc2)nn1`, the outcome in assay [1], in assay [2], in assay [3] and in assay [4] was inactive.

Turning to `OC[C@H]1O[C@@H]2O[C@H]3[C@H](O)[C@@H](O)[C@@H](O[C@H]4[C@H](O)[C@@H](O)[C@@H](O[C@H]5[C@H](O)[C@@H](O)[C@@H](O[C@H]6[C@H](O)[C@@H](O)[C@@H](O[C@H]7[C@H](O)[C@@H](O)[C@@H](O[C@H]8[C@H](O)[C@@H](O)[C@@H](O[C@H]1[C@H](O)[C@H]2O)O[C@@H]8CO)O[C@@H]7CO)O[C@@H]6CO)O[C@@H]5CO)O[C@@H]4CO)O[C@@H]3CO`, the result in assay [1], in assay [2], in assay [3] and in assay [4] was inactive.

As for `CC(=O)N(CC(O)CO)c1c(I)c(C(=O)NCC(O)CO)c(I)c(C(=O)NCC(O)CO)c1I` (stereo not drawn), the outcome in assay [1], in assay [2], in assay [3] and in assay [4] was inactive.

Consider `CCN(CC)S(=O)(=O)c1ccc(C(=O)O)cc1`, for which the result in assay [1], in assay [2], in assay [3] and in assay [4] was inactive.

Take `COC(=O)c1cc(Cl)ccc1OC`: the outcome in assay [1], in assay [2], in assay [3] and in assay [4] was inactive.

Broadly, the AC50 is the concentration giving half of the maximal activity seen. Take `C=C[C@H]1CN2CC[C@H]1C[C@H]2[C@H](O)c1ccnc2ccc(OC)cc12`: the AC50 in assay [1] and in assay [3] was 22.4 µM (active) in each case. Moreover, the molecule was called inactive in assay [2] and in assay [5].

With `O=[N+]([O-])c1cncn1CCN1CCOCC1`, the outcome in assay [1], in assay [2], in assay [3] and in assay [4] was inactive.

For the molecule `COc1cc(OC)c(OC)cc1C=O`, the outcome in assay [1], in assay [2], in assay [3] and in assay [4] was inactive. In assay [6], this molecule yielded a cell viability, % of control (lower = more cytotoxic) of 98.9%.

In the case of `CC(C)(C)CC(C)(C)c1ccc(OCCOCC[N+](C)(C)Cc2ccccc2)cc1`, the AC50 in assay [1] and in assay [3] was 2.51 µM (active) throughout.

`CC(C)C[C@H](NC(=O)CNC(=O)[C@H](Cc1ccc(O)cc1)NC(=O)[C@H](CO)NC(=O)[C@H](Cc1c[nH]c2ccccc12)NC(=O)[C@H](Cc1cnc[nH]1)NC(=O)[C@@H]1CCC(=O)N1)C(=O)N[C@@H](CCCN=C(N)N)C(=O)N1CCC[C@H]1C(=O)NCC(N)=O` (stereo in doubt): the outcome in assay [1], in assay [2], in assay [3] and in assay [4] was inactive.

With `c1ccc(-c2nc[nH]c2-c2ccccc2)cc1`, the result in assay [1], in assay [2], in assay [3] and in assay [4] was inactive.

On to `CC(N)CCCC(C)(C)O` (stereo not drawn), for which the outcome in assay [1], in assay [2], in assay [3] and in assay [4] was inactive.

With `COc1ccc(Cc2cnc(N)nc2N)cc1OC`, the outcome in assay [1], in assay [2], in assay [3] and in assay [4] was inactive.

As to `CN(C)CCOC(=O)C(c1ccccc1)C1(O)CCCC1` (stereo not drawn), the result in assay [1], in assay [2], in assay [3] and in assay [4] was inactive.

With `COc1cc(C(=O)N2CCCCCCC2)cc(OC)c1OC`, the outcome in assay [1], in assay [2], in assay [3] and in assay [4] was inactive.

For the molecule `O=C(O)c1cc(-c2ccccc2)nc2ccccc12`, the result in assay [1], in assay [2], in assay [3] and in assay [4] was inactive.

Turning to `C[C@H]1[C@@H]2Cc3ccc(O)cc3[C@@]1(C)CCN2C`, the result in assay [1] and in assay [3] was inactive.

For `CC(Cc1ccccc1)N(C)Cc1ccco1` (stereo not drawn), the outcome in assay [1], in assay [2], in assay [3] and in assay [4] was inactive.

In the case of `C[C@]12CCC(=O)C=C1CC[C@@H]1[C@H]3CC[C@](C)(O)[C@@]3(C)CC[C@@H]12`, the outcome in assay [1], in assay [2], in assay [3] and in assay [4] was inactive. This molecule gave a cell viability, % of control (lower = more cytotoxic) in assay [6] of 95.2% [at 92.2 µM].

On to `O=C(NC(Cc1cc(=O)[nH]c2ccccc12)C(=O)O)c1ccc(Cl)cc1` (stereo not drawn), for which the result in assay [1], in assay [2], in assay [3] and in assay [4] was inactive.

`C=CCN1C[C@H](C(=O)N(CCCN(C)C)C(=O)NCC)C[C@@H]2c3cccc4[nH]cc(c34)C[C@H]21`: the outcome in assay [1], in assay [2], in assay [3] and in assay [4] was inactive. In addition, the AC50 in assay [5] was 15.8 µM (active).

As to `CCC(C(=O)NC(=O)NC(C)=O)c1ccccc1` (stereo not drawn), the result in assay [1], in assay [2], in assay [3] and in assay [4] was inactive.

As for `Cc1cc(-n2nc3ccc(Cl)cc3n2)c(O)c(C(C)(C)C)c1`, the outcome in assay [1], in assay [2], in assay [3] and in assay [4] was inactive.

`CC(C(=O)O)c1ccc(C(=O)c2ccccc2)s1` (stereo not drawn): the result in assay [1], in assay [2], in assay [3] and in assay [4] was inactive.

Regarding `CC(C)OP(=O)(CP(=O)(OC(C)C)OC(C)C)OC(C)C`, the outcome in assay [1], in assay [2], in assay [3] and in assay [4] was inactive.

In the case of `Nc1ccc(S(=O)(=O)Nc2ccnn2-c2ccccc2)cc1`, the outcome in assay [1], in assay [2], in assay [3] and in assay [4] was inactive.
